Results reported in PubChem BioAssay.
Calls of active or inactive are those of the source. Rule as the data show it: active = inhibition above about 31%; inactive = the rest.

Assay: MRP1 drug-resistance reversers in H69AR cells – cell-based, doxorubicin co-treatment, pilot screen (AID 601)
Conditions: H69AR cells, CellTiter-Glo, 72 h; compound alone cytotoxicity; at 10 µM

| Compound | viability [%] |
| --- | --- |
| CCc1nnc(NC(=O)c2ccc(COc3ccc(C)cc3)o2)s1 | 106 |
| CC(C)Cn1c(CN2CCN(c3ccccc3F)CC2)nc2c1c(=O)[nH]c(=O)n2C | 93 |
| O=C(CN(c1ccc(F)cc1)S(=O)(=O)c1ccc2c(c1)OCCO2)Nc1ccc2c(c1)OCO2 | 99.8 |
| CC1(C)Cc2noc(N)c2C(C)(C)N1O | 95.6 |
| COC(=O)CCn1nnc(-c2cccs2)n1 | 103 |
| CCOc1ccc(N(C(C)=O)C2C=CS(=O)(=O)C2)cc1 (stereo not given) | 94.9 |
| CS(=O)(=O)N1CCCC(C(=O)NCCCN2CCC(Cc3ccccc3)CC2)C1 (stereo not given) | 103 |
| Cn1c(=O)cc(OCC(=O)NCCCN2CCN(c3cccc(Cl)c3)CC2)c2ccccc21 | 63.7 |
| CCC(C)NC(=O)c1ccccc1NC(=O)C(C)N(c1ccccc1)S(C)(=O)=O (stereo not given) | 94.5 |
| COc1ccc2nc3oc(C(=O)NC4CCN(Cc5ccccc5)CC4)cc3cc2c1 | 82.6 |
| Cc1c(Cl)cccc1N1C(=O)c2ccccc2C1=O | 111 |
| O=C(NC1CCCC1)C(c1ccco1)N(Cc1ccccc1)C(=O)c1csnn1 (stereo not given) | 97.5 |
| O=C(O)Cn1cc(C(=O)c2ccco2)c2ccccc21 | 85.5 |
| CC(C)(C)Cc1nc(-c2ccccn2)no1 | 100 |
| COCC(=O)N(Cc1ccc(OC)cc1)Cc1nc2ccccc2c(=O)[nH]1 | 86.2 |
| CCCN1C(=O)SC(CC(=O)Nc2ccc(Br)cc2)C1=O (stereo not given) | 95.8 |
| COc1cccc(C(=O)n2cnnc2N)c1OC | 89.9 |
| O=C(Cn1c(=O)n(Cc2ccc3c(c2)OCO3)c(=O)c2ccccc21)N1CCCc2ccccc21 | 82.2 |
| CC(C)[C@H](NC(=O)NC1CCCC1)C(=O)O | 104 |
| COc1ccc(-c2cc3n(n2)CCc2nc4ccccc4n2-3)cc1 | 93.3 |

| Compound | viability [%] |
| --- | --- |
| CCc1nc2scc(-c3ccccc3)c2c(=O)n1N | 88.4 |
| O=S(=O)(Nc1cccc2ncccc12)c1cccs1 | 1.71 |
| O=C(O)c1cccc(CN2C(=O)SC(Nc3ccccc3)C2=O)c1 (stereo not given) | 103 |
| Cc1nc2ccc(N3C(=O)CCC3=O)cc2[nH]1 | 103 |
| COCCn1nnnc1C(c1ccc(OC)cc1)N1CCN(c2ccccc2F)CC1 (stereo not given) | 89.7 |
| O=S(=O)(c1ccc2nc(Cc3cccc(C(F)(F)F)c3)[nH]c2c1)N1CCOCC1 | 82.9 |
| Cc1nnc(SCC(=O)N(C(C)C)C(C)C)nc1C | 103 |
| O=C(NC1CCCCC1)C1CC(O)CN1C(=O)OCc1ccccc1 (stereo not given) | 93.4 |
| CCOC(=O)c1ccc(CC2S/C(=C(\C#N)C(C)=O)NC2=O)cc1 (stereo not given) | 89.6 |
| COc1ccc(C2CC(=O)C(C=NCCN3CCOCC3)=C(O)C2)cc1 (stereo not given) | 98.5 |
| CN1C(=O)CCC1(O)c1ccccc1 (stereo not given) | 92.3 |
| O=c1[nH]c(/C(=N\O)c2ccccc2)no1 | 73.2 |
| COC(=O)C1=C(N)Oc2cc(C)[nH]c(=O)c2C1c1ccncc1 (stereo not given) | 94.7 |
| O=C(c1cc(S(=O)(=O)N2CCOCC2)ccc1F)N1CCCc2ccccc21 | 90.9 |
| CCc1nc(C)c(C#N)c2cc(OC)c(OC)cc12 | 82.4 |
| COc1ccc2c(c1OC)C(=O)N(c1ccc3c(c1)CCC3)C2=O | 107 |
| COc1cc(CC(=O)NCc2ccc3c(c2)OCO3)cc(OC)c1OC | 95.8 |
| COc1ccc(CCNC(=O)c2ccc(N3CCCC3=O)cc2)cc1OC | 92.1 |
| COc1ccccc1NC(=O)c1ccc(COc2ccccc2OC)o1 | 97.2 |
| COc1ccc(NC(=O)CSC2=C(C#N)C(c3ccco3)C3=C(CCCC3=O)N2)c(OC)c1 (stereo not given) | 73 |

Assay: yeast transport mutant growth inhibition pilot in 384-well plates, post-Golgi transport modulator project (AID 636)
Conditions: absorbance 615 nm, about 18 h, stronger effect = higher value

| Compound | inhibition |
| --- | --- |
| CCc1nnc(NC(=O)c2ccc(COc3ccc(C)cc3)o2)s1 | -3.01% (inactive) |
| CC(C)Cn1c(CN2CCN(c3ccccc3F)CC2)nc2c1c(=O)[nH]c(=O)n2C | -4.27% (inactive) |
| O=C(CN(c1ccc(F)cc1)S(=O)(=O)c1ccc2c(c1)OCCO2)Nc1ccc2c(c1)OCO2 | 0.8% (inactive) |
| CC1(C)Cc2noc(N)c2C(C)(C)N1O | -4.61% (inactive) |
| COC(=O)CCn1nnc(-c2cccs2)n1 | 3.73% (inactive) |
| CCOc1ccc(N(C(C)=O)C2C=CS(=O)(=O)C2)cc1 (stereo not given) | -1.87% (inactive) |
| CS(=O)(=O)N1CCCC(C(=O)NCCCN2CCC(Cc3ccccc3)CC2)C1 (stereo not given) | 2.6% (inactive) |
| Cn1c(=O)cc(OCC(=O)NCCCN2CCN(c3cccc(Cl)c3)CC2)c2ccccc21 | -6.53% (inactive) |
| CCC(C)NC(=O)c1ccccc1NC(=O)C(C)N(c1ccccc1)S(C)(=O)=O (stereo not given) | -4.19% (inactive) |
| COc1ccc2nc3oc(C(=O)NC4CCN(Cc5ccccc5)CC4)cc3cc2c1 | -2.76% (inactive) |
| Cc1c(Cl)cccc1N1C(=O)c2ccccc2C1=O | -4.86% (inactive) |
| O=C(NC1CCCC1)C(c1ccco1)N(Cc1ccccc1)C(=O)c1csnn1 (stereo not given) | -8.65% (inactive) |
| O=C(O)Cn1cc(C(=O)c2ccco2)c2ccccc21 | -0.52% (inactive) |
| CC(C)(C)Cc1nc(-c2ccccn2)no1 | -1.82% (inactive) |
| COCC(=O)N(Cc1ccc(OC)cc1)Cc1nc2ccccc2c(=O)[nH]1 | -5.66% (inactive) |
| CCCN1C(=O)SC(CC(=O)Nc2ccc(Br)cc2)C1=O (stereo not given) | -2.24% (inactive) |
| COc1cccc(C(=O)n2cnnc2N)c1OC | -5.6% (inactive) |
| O=C(Cn1c(=O)n(Cc2ccc3c(c2)OCO3)c(=O)c2ccccc21)N1CCCc2ccccc21 | -0.39% (inactive) |
| CC(C)[C@H](NC(=O)NC1CCCC1)C(=O)O | -0.52% (inactive) |
| COc1ccc(-c2cc3n(n2)CCc2nc4ccccc4n2-3)cc1 | -5.2% (inactive) |

| Compound | inhibition |
| --- | --- |
| CCc1nc2scc(-c3ccccc3)c2c(=O)n1N | -1.33% (inactive) |
| O=S(=O)(Nc1cccc2ncccc12)c1cccs1 | 0.92% (inactive) |
| O=C(O)c1cccc(CN2C(=O)SC(Nc3ccccc3)C2=O)c1 (stereo not given) | -4.8% (inactive) |
| Cc1nc2ccc(N3C(=O)CCC3=O)cc2[nH]1 | -5.07% (inactive) |
| COCCn1nnnc1C(c1ccc(OC)cc1)N1CCN(c2ccccc2F)CC1 (stereo not given) | -2.6% (inactive) |
| O=S(=O)(c1ccc2nc(Cc3cccc(C(F)(F)F)c3)[nH]c2c1)N1CCOCC1 | -1.69% (inactive) |
| Cc1nnc(SCC(=O)N(C(C)C)C(C)C)nc1C | -5.6% (inactive) |
| O=C(NC1CCCCC1)C1CC(O)CN1C(=O)OCc1ccccc1 (stereo not given) | 0.13% (inactive) |
| CCOC(=O)c1ccc(CC2S/C(=C(\C#N)C(C)=O)NC2=O)cc1 (stereo not given) | -6.53% (inactive) |
| COc1ccc(C2CC(=O)C(C=NCCN3CCOCC3)=C(O)C2)cc1 (stereo not given) | -0.79% (inactive) |
| CN1C(=O)CCC1(O)c1ccccc1 (stereo not given) | 0.91% (inactive) |
| O=c1[nH]c(/C(=N\O)c2ccccc2)no1 | -0.39% (inactive) |
| COC(=O)C1=C(N)Oc2cc(C)[nH]c(=O)c2C1c1ccncc1 (stereo not given) | -0.79% (inactive) |
| O=C(c1cc(S(=O)(=O)N2CCOCC2)ccc1F)N1CCCc2ccccc21 | 0.64% (inactive) |
| CCc1nc(C)c(C#N)c2cc(OC)c(OC)cc12 | -0.91% (inactive) |
| COc1ccc2c(c1OC)C(=O)N(c1ccc3c(c1)CCC3)C2=O | -3.07% (inactive) |
| COc1cc(CC(=O)NCc2ccc3c(c2)OCO3)cc(OC)c1OC | -1.84% (inactive) |
| COc1ccc(CCNC(=O)c2ccc(N3CCCC3=O)cc2)cc1OC | -5.84% (inactive) |
| COc1ccccc1NC(=O)c1ccc(COc2ccccc2OC)o1 | -6.27% (inactive) |
| COc1ccc(NC(=O)CSC2=C(C#N)C(c3ccco3)C3=C(CCCC3=O)N2)c(OC)c1 (stereo not given) | -2.11% (inactive) |
